# Source: PubChem BioAssay (NCATS)
# Inconclusive results are not listed. A call without a number means that no potency is given here. Activity calls are given as the source filed them. Calls come from the whole dose curve; as a rule, active = well fitted curve in the direction sought with a large enough effect; inconclusive = small, poorly fitted or top-dose-only effect, or another doubt; inactive = no such curve, though single readings can be large; an effect the other way counts as inactive or inconclusive.
# What was measured:
# [1] = biological target: Glutathione peroxidase 1 (Homo sapiens) (UniProt P07203); experiment: Primary qHTS Assay for Inhibitors of Recombinant Selenoprotein Glutathione Peroxidase 1 (GPX1) (AID 1845191); note: nearly all actives have a fitted effect of over 65% in size
# Chain of Glutathione peroxidase 1 (Homo sapiens) (P07203 whole entry, looked up): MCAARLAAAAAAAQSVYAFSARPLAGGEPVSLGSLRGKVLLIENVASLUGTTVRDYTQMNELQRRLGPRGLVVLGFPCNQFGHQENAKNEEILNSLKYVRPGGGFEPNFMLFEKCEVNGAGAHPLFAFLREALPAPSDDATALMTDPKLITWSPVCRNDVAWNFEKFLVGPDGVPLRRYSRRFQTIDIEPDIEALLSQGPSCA
# Method in brief: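 10 nM GPX1 + cpd, 30 min RT; start w/ 1 mM GSH, 0.5 mM cumene hydroperoxide, 0.5 mM NADPH, 100 nM GR, 0.01% BSA; buffer 50 mM Tris-HCl pH 7.5, 2 mM EDTA, 150 mM NaCl; Fl 340/450, 0 & 15 min.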
# [2] = biological target: Phospholipid hydroperoxide glutathione peroxidase GPX4 (Homo sapiens) (UniProt P36969); experiment: Primary qHTS Assay for Inhibitors of Recombinant Selenoprotein Glutathione Peroxidase 4 (GPX4) (AID 1845192); note: nearly all actives have a fitted effect of over 65% in size
# Chain of Phospholipid hydroperoxide glutathione peroxidase GPX4 (Homo sapiens) (P36969 whole entry, looked up): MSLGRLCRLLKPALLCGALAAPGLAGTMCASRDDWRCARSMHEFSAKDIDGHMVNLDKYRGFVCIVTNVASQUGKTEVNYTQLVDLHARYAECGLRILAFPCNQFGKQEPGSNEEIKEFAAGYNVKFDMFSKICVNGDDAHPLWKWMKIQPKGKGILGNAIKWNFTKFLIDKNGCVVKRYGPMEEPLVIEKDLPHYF
# Method in brief: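 NADPH consumption, followed by fluorescence at 340/450 nm between 0 and 15 min, reports GPX4 activity via coupled glutathione reductase (100 nM). Enzyme 200 nM was pre-exposed to compound 30 min; 0.5 mM cumene hydroperoxide and 1 mM GSH served as substrates.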
# [3] = biological target: Metallo-beta-lactamase type 2 (Klebsiella pneumoniae) (UniProt C7C422); experiment: qHTS to identify inhibitors of the New Delhi Metallo-beta-lactamase (NDM): assay validation screen against the NCATS LOPAC Collection (AID 1794843);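 note: nitrocefin turnover by NDM-1 measured as 485 nm absorbance at plateau; series mostly up to about 38 µM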
# Chain of Metallo-beta-lactamase type 2 (Klebsiella pneumoniae) (C7C422 whole entry, looked up): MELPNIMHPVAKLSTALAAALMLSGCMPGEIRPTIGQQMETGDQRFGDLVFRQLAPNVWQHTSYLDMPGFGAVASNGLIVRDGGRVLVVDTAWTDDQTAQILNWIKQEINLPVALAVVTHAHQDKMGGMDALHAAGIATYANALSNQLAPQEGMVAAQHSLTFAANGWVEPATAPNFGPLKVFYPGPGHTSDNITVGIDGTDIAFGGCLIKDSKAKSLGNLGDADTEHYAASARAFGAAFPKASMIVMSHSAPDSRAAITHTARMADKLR
# Method in brief: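 NDM-1 at 2 nM final in 50 mM HEPES pH 7.0 with 1 uM ZnSO4 and 0.01% Tween20 was preincubated with library compounds in DMSO. Nitrocefin (50 uM stock) was then added, and absorbance at 485 nm was read at the kinetic plateau.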
# [4] = HepG2 viability counterscreen (readout 2: ATP content) against the NCATS DSHEA and TCM libraries (AID 1794840)
# Method in brief: (§1)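 HepG2 cells, 1,000/well, attached ~4 h, then exposed ~24 h at 37C to substances. Protease activity read by fluorescence of 25 uM GF-AFC (Ex/Em 380/510 nm) after 30 min; ATP then by CellTiter-Glo luminescence.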
# [5] = HepG2 viability counterscreen (readout 1: protease activity) against the NCATS DSHEA and TCM libraries (AID 1794841);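 note: cells exposed to compounds for about 24 h before the protease read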
# Method in brief: as §1
# [6] = biological target: Cytochrome P450 3A4 (Homo sapiens) (UniProt P08684); experiment: qHTS for inhibitors of CYP3A4 against the NCATS DSHEA and TCM libraries (AID 1919971);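 note: inhibition lowers luminescence from luciferin made by CYP3A4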
# Chain of Cytochrome P450 3A4 (Homo sapiens) (P08684 whole entry, looked up): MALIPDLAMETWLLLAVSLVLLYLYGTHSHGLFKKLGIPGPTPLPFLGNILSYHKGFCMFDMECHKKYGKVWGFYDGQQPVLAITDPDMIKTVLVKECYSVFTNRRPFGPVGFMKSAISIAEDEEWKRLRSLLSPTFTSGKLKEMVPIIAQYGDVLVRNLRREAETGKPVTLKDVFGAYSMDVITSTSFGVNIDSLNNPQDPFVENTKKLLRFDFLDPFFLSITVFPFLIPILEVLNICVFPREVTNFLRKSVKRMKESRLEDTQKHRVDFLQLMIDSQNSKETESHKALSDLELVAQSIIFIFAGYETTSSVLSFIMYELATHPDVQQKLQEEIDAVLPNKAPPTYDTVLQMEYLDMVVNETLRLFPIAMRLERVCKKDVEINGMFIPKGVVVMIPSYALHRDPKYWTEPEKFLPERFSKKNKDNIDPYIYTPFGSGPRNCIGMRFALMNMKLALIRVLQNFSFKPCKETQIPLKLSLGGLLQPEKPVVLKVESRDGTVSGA
# Method in brief: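 Light output from converted D-luciferin reports remaining CYP activity. Compounds preincubate with enzyme and substrate for 15 min; NADPH regeneration (1x final) runs the reaction for 30-45 min.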
compound,measurement,setting,value
CN(CCCN1c2ccccc2CCc2ccccc21)CC(=O)c1ccc(Cl)cc1,Potency,[1],inactive
same,Potency,[2],inactive
C=C[C@@]1(C)CC(=O)[C@]2(O)[C@@]3(C)[C@@H](O)CCC(C)(C)[C@@H]3[C@H](O)[C@H](OC(C)=O)[C@@]2(C)O1,Potency,[1],inactive
CCOC(=O)[C@H](CCc1ccccc1)N[C@@H](C)C(=O)N1[C@H](C(=O)O)C[C@H]2CCCC[C@@H]21,outcome,[3],inactive
same,Potency,[2],inactive
CN=C(N)NCCC[C@H](N)C(=O)O,outcome,[3],inactive
same,Potency,[1],inactive
same,Potency,[2],inactive
CN(C)CCC[C@@]1(c2ccc(F)cc2)OCc2cc(C#N)ccc21,Potency,[1],inactive
Cc1cc(C)cc(OCC2CNC(=O)O2)c1 (stereo not given),Potency,[1],inactive
same,Potency,[2],inactive
C#C[C@]1(OC(C)=O)CC[C@H]2[C@@H]3CCC4=C/C(=N/O)CC[C@@H]4[C@H]3CC[C@@]21CC,Potency,[1],inactive
same,Potency,[2],inactive
C#C[C@]1(O)CC[C@H]2[C@@H]3CCc4cc(OC)ccc4[C@H]3CC[C@@]21C,Potency,[1],inactive
same,Potency,[2],inactive
N/C(=N\N=C\c1ccc(Cl)cc1)N/N=C/c1ccc(Cl)cc1,Potency,[1],inactive
same,Potency,[2],inactive
CC(C)(C)NC[C@H](O)COc1cccc2c1CCCC2=O,Potency,[1],inactive
same,Potency,[2],inactive
O=C1C(CCS(=O)c2ccccc2)C(=O)N(c2ccccc2)N1c1ccccc1 (stereo not given),Potency,[1],inactive
same,Potency,[2],inactive
OC[C@H]1O[C@@H](Oc2ccc(O)cc2)[C@H](O)[C@@H](O)[C@@H]1O,Potency,[1],inactive
same,Potency,[2],inactive
CNCCCCOc1ccccc1Cc1ccccc1,Potency,[1],inactive
same,Potency,[2],inactive
CC(C(=O)O)c1cccc(Oc2ccccc2)c1 (stereo not given),Potency,[1],inactive
same,Potency,[2],inactive
O[C@@H](c1cc(C(F)(F)F)nc2c(C(F)(F)F)cccc12)[C@H]1CCCCN1,Potency,[1],inactive
same,Potency,[2],inactive
CC(=O)Nc1ccc(CC(=O)O)cc1,Potency,[1],inactive
same,Potency,[2],inactive
CC(=O)O[C@]1(C(C)=O)CC[C@H]2[C@@H]3C=C(Cl)C4=CC(=O)CC[C@]4(C)[C@H]3CC[C@@]21C,Potency,[1],inactive
same,Potency,[2],inactive
CC(C)[C@@H]1CC[C@@H](C)CC1=O,Potency,[1],inactive
same,Potency,[2],inactive
Cc1ccccc1OCC(O)CO (stereo not given),Potency,[1],inactive
same,Potency,[2],inactive
OC1C(O)C(O)C(O)C(O)C1O (stereo not given),outcome,[4],inactive
same,outcome,[5],inactive
same,Potency,[1],inactive
same,Potency,[2],inactive
same,outcome,[6],inactive
c1ccc(-c2nc[nH]c2-c2ccccc2)cc1,Potency,[1],inactive
same,Potency,[2],inactive
C#C[C@]1(O)CC[C@H]2[C@@H]3CCC4=Cc5oncc5C[C@]4(C)[C@H]3CC[C@@]21C,Potency,[1],inactive
same,Potency,[2],inactive
CC(=O)O[C@H]1C[C@@H]2CC[C@@H]3[C@H](CC[C@@]4(C)[C@H]3C[C@H]([N+]3(C)CCCCC3)[C@@H]4OC(C)=O)[C@@]2(C)C[C@@H]1N1CCCCC1,Potency,[1],inactive
same,Potency,[2],inactive
Nc1ccc(S(=O)(=O)Nc2cnc3ccccc3n2)cc1,Potency,[1],inactive
same,Potency,[2],inactive
Nc1nc(Cl)nc2c1ncn2[C@@H]1O[C@H](CO)[C@@H](O)[C@@H]1F,Potency,[1],inactive
same,Potency,[2],inactive
COc1ccc(C(=O)c2ccccc2)c(O)c1,Potency,[1],inactive
same,Potency,[2],inactive
CC(C)(C)NC[C@H](O)COc1nsnc1N1CCOCC1,outcome,[3],inactive
same,Potency,[1],inactive
same,Potency,[2],inactive
CCC(Cc1c(I)cc(I)c(N)c1I)C(=O)O (stereo not given),Potency,[1],inactive
same,Potency,[2],inactive
CCCN(CCc1cccs1)[C@H]1CCc2c(O)cccc2C1,Potency,[1],inactive
same,Potency,[2],inactive
CCCCC(CC)COC(=O)c1ccc(N(C)C)cc1 (stereo not given),Potency,[1],inactive
same,Potency,[2],inactive
CN1CCC(OC(c2ccccc2)c2ccccc2)CC1,Potency,[1],inactive
same,Potency,[2],inactive
COc1cc([C@H]2Oc3cc([C@H]4Oc5cc(O)cc(O)c5C(=O)[C@@H]4O)ccc3O[C@@H]2CO)ccc1O,Potency,[1],inactive
CCN(CC)CCOC(=O)C1(c2ccccc2)CCCC1,Potency,[1],inactive
same,Potency,[2],inactive
CN(Cc1ccc(C(C)(C)C)cc1)Cc1cccc2ccccc12,Potency,[1],inactive
same,Potency,[2],inactive
NC(N)=NCc1cccc(I)c1,outcome,[3],inactive
same,Potency,[1],inactive
same,Potency,[2],inactive
CCCCCCCCCCCCCCCCO,Potency,[1],inactive
same,Potency,[2],inactive
CCN[C@@H]1C[C@H](N)[C@@H](OC2OC(CN)=CCC2N)[C@H](O)[C@H]1O[C@H]1OC[C@](C)(O)[C@H](NC)[C@H]1O (stereo not given in full),outcome,[1],inactive [at 0.4 µM]
same,outcome,[2],inactive [at 0.409 µM]
CCCCCCCCCCCCCCCC(=O)O,outcome,[4],inactive
same,outcome,[5],inactive
same,outcome,[6],inactive
